Sampled rows, rich in hits. Any-hit rate of the full collection: about 11%.
FLuc inh = blocks purified firefly luciferase enzyme activity | P08659 | purified P. pyralis luciferase, luminescence, biochemical | Potency, µM (highest dose often 115 µM), usual class: inhibitors | actives 2.5% (n = 76,000); further: nearly all actives have a fitted effect of over 65% in size
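Cell-free enzyme assay, 10nM P. pyralis luciferase, luciferin and ATP each at 10uM. Inhibition profiled over a 6-point titration, read as luminescence.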
3T3 cytotox = cytotoxic compounds in NIH 3T3 cells; Potency, µM (doses to about 96.7 µM), actives largely listed as inhibitors; NIH 3T3 viability, CellTiter-Glo ATP luminescence, 48-72 h; actives 4.3% (n = 94,000); further: nearly all actives have a fitted effect of over 55% in size
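Cells were seeded at 400 per well, treated with pin-transferred compound, and kept 48 or 72 hr at 37 °C before CellTiter-Glo addition and luminescence imaging of cellular ATP.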
NPR1 antag = blocks ANP-stimulated signaling of human Npr1 receptor; HEK293 hNpr1 GloSensor cGMP, ANP-stimulated luminescence; Potency, µM (top dose mostly 46.3 µM), hits mostly inhibitors; actives 1.6% (n = 76,000); P16066; calls by dose curve; further: nearly all actives have a fitted effect of over 60% in size
Target sequence (P16066 whole entry, looked up): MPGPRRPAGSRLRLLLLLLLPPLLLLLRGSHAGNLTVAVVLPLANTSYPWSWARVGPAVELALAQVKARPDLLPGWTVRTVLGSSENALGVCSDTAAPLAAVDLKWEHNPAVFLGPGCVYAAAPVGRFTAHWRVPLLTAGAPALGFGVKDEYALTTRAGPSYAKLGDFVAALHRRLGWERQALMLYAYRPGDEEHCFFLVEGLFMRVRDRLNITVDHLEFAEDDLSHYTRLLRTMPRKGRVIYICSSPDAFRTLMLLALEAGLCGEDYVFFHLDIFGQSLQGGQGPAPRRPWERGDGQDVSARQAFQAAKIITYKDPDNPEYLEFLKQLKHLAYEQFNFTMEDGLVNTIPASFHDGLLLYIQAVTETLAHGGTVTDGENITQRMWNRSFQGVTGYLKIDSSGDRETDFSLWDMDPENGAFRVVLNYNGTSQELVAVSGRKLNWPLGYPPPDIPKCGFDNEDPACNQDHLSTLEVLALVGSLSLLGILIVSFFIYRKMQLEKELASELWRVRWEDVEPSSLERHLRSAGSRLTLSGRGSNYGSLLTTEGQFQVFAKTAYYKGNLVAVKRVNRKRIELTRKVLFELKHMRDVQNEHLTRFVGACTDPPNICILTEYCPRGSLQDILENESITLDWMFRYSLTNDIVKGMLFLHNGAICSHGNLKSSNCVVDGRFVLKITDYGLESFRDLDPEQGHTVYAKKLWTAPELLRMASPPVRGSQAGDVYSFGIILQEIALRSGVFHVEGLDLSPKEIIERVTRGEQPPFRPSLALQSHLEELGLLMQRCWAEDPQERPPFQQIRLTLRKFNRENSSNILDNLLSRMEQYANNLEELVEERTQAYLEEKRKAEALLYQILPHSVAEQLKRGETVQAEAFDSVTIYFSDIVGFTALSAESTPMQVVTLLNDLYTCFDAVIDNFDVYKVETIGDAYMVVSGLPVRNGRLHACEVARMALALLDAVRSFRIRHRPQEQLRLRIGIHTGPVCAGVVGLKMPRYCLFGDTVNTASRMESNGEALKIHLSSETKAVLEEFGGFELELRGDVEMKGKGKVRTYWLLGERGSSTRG
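Compound pre-incubated 30 min at room temperature on GloSensor-loaded HEK293 cells stably carrying hNpr1 and the pGS-40F cGMP biosensor. Stimulation uses hNppA at 0.1 nM final; luminescence is taken at baseline and 20 min post-agonist.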
HEK293 tox = cytotoxic compounds in HEK 293 cells. actives 6.6% (n = 94,000). HEK 293 viability, ATP luminescence (CellTiter-Glo), 48-72 h. Potency, µM (doses to about 115 µM), usual class: inhibitors; further: nearly all actives have a fitted effect of over 60% in size
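Pintool-delivered compounds were incubated with HEK 293 cells (250 cells/well) at 37 degree Celsius for 48 or 72 hr. ATP-dependent luminescence (CellTiter-Glo) then reported remaining viable cells.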
Each line names hits and unclear results; the compound was inactive in the other large screens; ! = not active in a repeat. Unless noted, the call rests on the fitted dose curve; in most records, active means well fitted curve in the direction sought with a large enough effect; inconclusive means small, poorly fitted or top-dose-only effect, or another doubt; inactive means no such curve, though single readings can be large; an effect the other way counts as inactive or inconclusive.

CN(Cc1ccccc1)C(=O)C1CCCN(Cc2cccc(-c3ccsc3)c2)C1 (stereo unspecified)	3T3 cytotox inconclusive, HEK293 tox 39.8µM (no result: FLuc inh, NPR1 antag)
Cc1nn(-c2ccccc2[N+](=O)[O-])c(C)c1[C@@H]1C=C[C@@H](NCc2ccc(F)cc2)C1	FLuc inh inconclusive, 3T3 cytotox 89µM, HEK293 tox 100µM
COCCNc1ncc(-c2ccnc(C)c2)c2c1OCC2	3T3 cytotox inconclusive, HEK293 tox inconclusive
Cc1nn(-c2ccccc2)c2c1C(C(C)C)N(C1CCN(C(=O)Cc3cccc(Cl)c3)CC1)C2=O (stereo unspecified)	none (no result: FLuc inh, NPR1 antag)
CCc1nc2c(c(-c3ccc(Cl)cc3)n1)CN(Cc1cccc(F)c1)CC2	3T3 cytotox 11µM, HEK293 tox 20µM
CN(C)C[C@@H]1CN(S(C)(=O)=O)C[C@H]1NC(=O)c1c(F)cccc1Cl	FLuc inh 39.8µM
Cc1cc(C)cc(NC(=O)N2[C@@H]3CC[C@H]2CC(NC(=O)c2ccc(F)cc2)C3)c1 (stereo partly specified)	3T3 cytotox inconclusive, HEK293 tox 40µM
c1ccc(-c2cc3c(ccn3Cc3ccncc3)c(N3CCOCC3)n2)cc1	3T3 cytotox inconclusive, HEK293 tox inconclusive
O=C(Nc1ncc(-c2cccc(F)c2)c2c1OCC2)c1ccc(Cl)cc1	3T3 cytotox inconclusive, HEK293 tox 100µM
COc1ccc(-n2nc(C3CCN(Cc4cccn4C)CC3)[nH]c2=O)cc1	3T3 cytotox inconclusive, HEK293 tox 40µM
CCN1CCN(C(=O)c2cc(-c3ccc(C)cc3)cn2CC)CC1	3T3 cytotox inconclusive, HEK293 tox inconclusive
COc1ccc(Nc2ccnc(N3CCCC3C(=O)NCc3ccccc3)n2)cc1 (stereo unspecified)	HEK293 tox inconclusive (no result: FLuc inh, NPR1 antag)
COc1ccc(CN2CC3(CCN(C(=O)Nc4ccc(OC)c(F)c4)CC3)C2=O)cc1	3T3 cytotox inconclusive, HEK293 tox inconclusive
O=C(c1ccc(F)cc1)N1CCC2(CC1)CC(N(Cc1ccccc1)C1CC1)CCO2 (stereo unspecified)	3T3 cytotox inconclusive, HEK293 tox inconclusive
CN1CC(=O)N(C2CCCCC2)Cc2c1ncnc2N1CCN(c2ncccn2)CC1	3T3 cytotox 45µM, HEK293 tox 45µM (no result: FLuc inh, NPR1 antag)
COC(=O)N1CCCC(N2C(=O)c3c(c(C)nn3-c3ccccc3)C2C)C1 (stereo unspecified)	HEK293 tox inconclusive (no result: FLuc inh, NPR1 antag)
COCCNc1ccc(-c2noc([C@@H]3CCCN3Cc3ccccc3F)n2)cn1	HEK293 tox inconclusive
Cc1nn2c(c1-c1ccccc1C(C)C)N(C(=O)c1ccnn1C)CCC2	3T3 cytotox inconclusive, HEK293 tox inconclusive
CCNC(=O)c1ccc2c(c1)OCCN(c1cccc(OC(F)(F)F)c1)C2	3T3 cytotox inconclusive, HEK293 tox inconclusive
COc1ccc(C(=O)N[C@H]2C[C@@H](c3nc(-c4ccc(Cl)cc4)no3)N(C)C2)cc1	FLuc inh inconclusive, 3T3 cytotox inconclusive, NPR1 antag inconclusive, HEK293 tox 56.2µM
Cc1nn(-c2ccccc2)c2c1C(C(C)C)N(C1CN(C(=O)Cc3cccc(Cl)c3)C1)C2=O (stereo unspecified)	3T3 cytotox 25.1µM, HEK293 tox 25.1µM (no result: FLuc inh, NPR1 antag)
O=C1NC(=NC2CCCCC2)C2(CCN(Cc3ccsc3)CC2)N1c1cc(F)cc(F)c1	none (no result: FLuc inh, NPR1 antag)
COc1ccc(-c2cc(C[C@H]3CNCC[C@H]3CC(=O)NCc3cccnc3)no2)cc1	none
CN1CCC(N[C@H]2C[C@@H](Cc3cc(-c4ccc(F)cc4)on3)C2(C)C)CC1	FLuc inh 63µM, 3T3 cytotox 7.1µM, NPR1 antag inconclusive, HEK293 tox 8.9µM
CC(C)c1nc2c(c(-c3ccc(O)cc3)n1)CN(C(=O)c1cccc(Cl)c1)CC2	3T3 cytotox inconclusive, HEK293 tox inconclusive
Cn1cc(-c2ccc3c(n2)CN(Cc2ccc(C(F)(F)F)cc2)C(=O)CO3)cn1	3T3 cytotox 32µM, HEK293 tox inconclusive
Cc1noc(C)c1-c1cc2cc(C(C)C)oc2c(-c2cccnc2)n1	3T3 cytotox inconclusive, HEK293 tox inconclusive
Cc1cc(=O)n(CC(=O)Nc2ccccc2)c(N2CCc3ccccc3C2)n1	3T3 cytotox inconclusive, HEK293 tox 32µM
CC(=O)Nc1cccc(-c2cc(-c3ccncc3)c3cncn3c2)c1	3T3 cytotox inconclusive, HEK293 tox inconclusive
COc1cccc(-c2ccc(CN3CCCC(N[S+](=O)([O-])c4ccccc4)C3)cc2)c1 (stereo unspecified)	3T3 cytotox 39.8µM, HEK293 tox 22.4µM (no result: FLuc inh, NPR1 antag)
COc1ccccc1-c1cccc(CN2CCC(NC(=O)Cc3cccc(Cl)c3)CC2)c1	3T3 cytotox 25.1µM, HEK293 tox inconclusive (no result: FLuc inh, NPR1 antag)
CN(C)CCNC(=O)C1(C)CN(Cc2ccccc2)Cc2ccc(Nc3ccccc3)nc21 (stereo unspecified)	3T3 cytotox 16µM, HEK293 tox 28µM
CC1CCN(c2ccc(-c3cccc(N)c3)nn2)CC1	FLuc inh 0.1µM, 3T3 cytotox 31.6µM, NPR1 antag 0.631µM, HEK293 tox 31.6µM
COCCNC(=O)c1ccc2nc(-c3cccnc3)oc2c1	none (no result: FLuc inh, NPR1 antag)
CC(=O)NCC1CN(S(=O)(=O)C(C)C)CC12CCCCC2 (stereo unspecified)	none (no result: FLuc inh, NPR1 antag)
CC(C(=O)N1CC(Oc2ccc(-c3noc(-c4ccncc4)n3)cc2)C1)c1ccccc1 (stereo unspecified)	3T3 cytotox 25µM, HEK293 tox inconclusive (no result: FLuc inh, NPR1 antag)
O=C(CN1C(=O)CNC1=O)NCCc1noc(-c2ccccc2)n1	none
CN1C[C@@H](NS(=O)(=O)Cc2ccccc2)C[C@H]1c1nc(-c2ccccc2)no1	3T3 cytotox inconclusive, HEK293 tox inconclusive
CCc1nc2c(c(-c3ccc(OC)cc3)n1)CN(C(=O)c1ccc3c(c1)OCO3)CC2	3T3 cytotox 40µM (no result: FLuc inh, NPR1 antag)
CN1c2cc(C(=O)N3CCN(c4cccc(Cl)c4)CC3)ccc2C(=O)N2CCCCC21 (stereo unspecified)	3T3 cytotox inconclusive, HEK293 tox 45µM
Cc1ccc(NC(=O)N2CCCC(Cn3c(C)cnc3C3CC3)C2)cc1C (stereo unspecified)	3T3 cytotox inconclusive (no result: FLuc inh, NPR1 antag)
Oc1ccc(-c2nc(C3CC3)nc3c2CN(Cc2ccsc2)CC3)cc1	3T3 cytotox inconclusive, HEK293 tox inconclusive
COc1ccccc1C(=O)N1CCC(C(=O)N2CCCC2c2nc3ccncc3[nH]2)CC1 (stereo unspecified)	none (no result: FLuc inh, NPR1 antag)
NC(=O)[C@H](CC1CCCCC1)NC(=O)[C@@H]1CN(S(=O)(=O)c2ccccc2)CCN1C(=O)c1cccs1	3T3 cytotox 25µM
CN1CCC(Cn2ccc3c(N4CCOCC4)nc(-c4cccc5[nH]ccc45)cc32)CC1	3T3 cytotox 35µM, HEK293 tox 63µM
COc1ccc2cc(C3CN(C(=O)c4cccn4C)CCO3)ccc2c1 (stereo unspecified)	FLuc inh 4.47µM, 3T3 cytotox 39.8µM, NPR1 antag 15.8µM, HEK293 tox inconclusive
CC(C)C(O)C1CCN(c2nccc(-c3cc(C(=O)O)ccn3)n2)CC1 (stereo unspecified)	FLuc inh 50µM
O=C(Cc1ccccc1)Nc1cc(-c2ccccn2)nn1-c1ccccc1	HEK293 tox inconclusive (no result: FLuc inh, NPR1 antag)

Screening data: PubChem BioAssay, National Center for Advancing Translational Sciences (NCATS)
